In PubChem BioAssay (NCI) one finds growth data, which are given here for 9 molecules.

What all share (test): NCI-60 one-dose screen, 48 h (100 = growth as untreated, 0 = no growth, -100 = all killed)
The subject of one test is SK-MEL-2 melanoma. To be noted: 10 µM unless noted.
A further test relates to SN12C renal. To be noted: 10 µM unless noted.
The test system of another test is UO-31 renal. Particulars: 10 µM unless noted.
For a further test, the system named is TK-10 renal. Particulars: 10 µM unless noted.
A further test relates to ACHN renal. To be noted: 10 µM unless noted.
A further test concerns CAKI-1 renal. Particulars: 10 µM unless noted.
A further test relates to HL-60(TB) leukemia. To be noted: 10 µM unless noted.
A further test relates to CCRF-CEM leukemia. To be noted: 10 µM unless noted.
For another test, the system named is MOLT-4 leukemia. To be noted: 10 µM unless noted.
The next test relates to SR leukemia. To be noted: 10 µM unless noted.
The subject of a further test is RPMI-8226 leukemia. Particulars: 10 µM unless noted.
The next test has as its system OVCAR-8 ovarian. Particulars: 10 µM unless noted.
A further test relates to OVCAR-5 ovarian. To be noted: 10 µM unless noted.
For the next test, the system named is OVCAR-4 ovarian. Particulars: 10 µM unless noted.
The next test has as its system SK-OV-3 ovarian. To be noted: 10 µM unless noted.
The subject of another test is IGROV1 ovarian. To be noted: 10 µM unless noted.
The next test concerns OVCAR-3 ovarian. To be noted: 10 µM unless noted.
A further test deals with HS 578T breast. Particulars: 10 µM unless noted.
The next test relates to A498 renal. To be noted: 10 µM.

About 83,000 compounds went through this panel and 20% of them were active in at least one assay; those are over-represented in the sample as a whole.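 The test compound was applied at a single concentration to cells in 96-well plates for 48 hours, and percent growth was recorded.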 Unmarked numbers belong to inactive results. Activity calls are given as the source filed them. How the source made its calls: active means growth percent below 10; inactive means the rest.

Consider `COc1ccc(/C=C\c2cc(OC)c(OC)c(OC)c2)c(NS(=O)(=O)c2ccc(F)cc2)c1O`, for which the growth was -6.87% (active) with SK-MEL-2 melanoma; 28.1% with SN12C renal; 48% in the test on UO-31 renal; 59.3% in the test on TK-10 renal; 24.4% with ACHN renal; 20.8% in the test on CAKI-1 renal. Further, the growth was 10.1% in the test on HL-60(TB) leukemia; 17.4% with CCRF-CEM leukemia; 19.6% with MOLT-4 leukemia; 19% in the test on SR leukemia; 23.3% in the test on RPMI-8226 leukemia; 22.5% in the test with OVCAR-8 ovarian. Further, the growth in the test with OVCAR-5 ovarian is 40.4%; in the test on OVCAR-4 ovarian it was 29.3%; in the test with SK-OV-3 ovarian, 12.4%; with IGROV1 ovarian, 28.3%; with OVCAR-3 ovarian it was -37.8% (active); in the test on HS 578T breast it was 25.3%.

Regarding `COC(=O)[C@@H](C)C[C@H](Cc1ccc(F)cc1)NC(=O)c1csc([C@@H](C[C@H](C(C)C)N(C)C(=O)[C@@H](NC(=O)[C@H]2CCCCN2C)C(C)C)OC(C)=O)n1`, the growth is 37.7% in the test on SK-MEL-2 melanoma; 26.6% with SN12C renal; 47% with UO-31 renal; 50.2% in the test on TK-10 renal; 22.1% in the test with ACHN renal; -3.94% (active) in the test on A498 renal. The growth in the test with HL-60(TB) leukemia is -37.5% (active); with CCRF-CEM leukemia, 12.3%; with MOLT-4 leukemia it was 18.3%; with SR leukemia it was 14.9%; in the test on RPMI-8226 leukemia, 17.4%; with OVCAR-8 ovarian, 30%. Further, the growth with OVCAR-5 ovarian was 53.7%; with OVCAR-4 ovarian, 49.2%; in the test on SK-OV-3 ovarian, 21.4%; in the test with IGROV1 ovarian it was 25.3%; in the test on OVCAR-3 ovarian, -27.4% (active); in the test on HS 578T breast, 34%.

Take `O=[N+]([O-])c1ccc(OP(=O)(CCl)N(CCCl)CCCl)cc1` (stereo unspecified): the growth is 81.9% with SK-MEL-2 melanoma; 112% in the test with SN12C renal; 84.4% with UO-31 renal; 99.6% with TK-10 renal; 101% in the test with ACHN renal; 95.2% in the test with CAKI-1 renal. In addition, the growth with A498 renal was 109%; with HL-60(TB) leukemia, 94.4%; in the test on MOLT-4 leukemia, 89.7%; with SR leukemia, 87.9%; in the test with RPMI-8226 leukemia, 104%; in the test with OVCAR-8 ovarian it was 100%. Besides, the growth with OVCAR-5 ovarian is 99.6%; in the test on OVCAR-4 ovarian, 104%; in the test with SK-OV-3 ovarian, 106%; in the test on IGROV1 ovarian, 104%; with OVCAR-3 ovarian, 118%.

With `COc1ccc(S(=O)(=O)Nc2c(/C=C\c3cc(OC)c(OC)c(OC)c3)ccc(OC)c2O)cc1OC`, the growth with SK-MEL-2 melanoma was 9.91% (active); with SN12C renal it was 31%; in the test with UO-31 renal, 49.3%; in the test with TK-10 renal it was 70.9%; in the test with ACHN renal, 29.6%; with CAKI-1 renal it was 22.8%. The growth in the test on HL-60(TB) leukemia was 4.28% (active); in the test with CCRF-CEM leukemia it was 12%; in the test on MOLT-4 leukemia, 16.8%; in the test with SR leukemia, 15.9%; with RPMI-8226 leukemia, 25.4%; in the test with OVCAR-8 ovarian it was 20.3%. In addition, the growth with OVCAR-5 ovarian was 33.7%; with OVCAR-4 ovarian, 43%; in the test on SK-OV-3 ovarian it was 9.89% (active); in the test on IGROV1 ovarian, 23.9%; in the test with OVCAR-3 ovarian it was -20.9% (active).

With `COc1cc(C=Nc2cc(Cl)cc(Cl)c2)ccc1N(CCCl)CCCl`, the growth in the test on SK-MEL-2 melanoma is 113%; in the test with SN12C renal, 87.6%; in the test on UO-31 renal, 66.6%; in the test with TK-10 renal, 148%; with ACHN renal, 63%; with CAKI-1 renal, 63.3%. Besides, the growth in the test on A498 renal is 65.2%; in the test on CCRF-CEM leukemia it was 56.4%; in the test on MOLT-4 leukemia, 58.9%; with SR leukemia, 41.2%; with RPMI-8226 leukemia it was 75%; in the test on OVCAR-8 ovarian, 90.5%. In addition, the growth in the test with OVCAR-5 ovarian was 105%; with OVCAR-4 ovarian, 99.5%; in the test on SK-OV-3 ovarian, 91.1%; in the test with IGROV1 ovarian it was 56.7%; in the test with OVCAR-3 ovarian, 91.1%; in the test with HS 578T breast, 93.5%.

As for `O=[N+]([O-])c1cnc[nH]1`, the growth is 102% in the test with SK-MEL-2 melanoma; 103% in the test on SN12C renal; 94.8% in the test on UO-31 renal; 111% with TK-10 renal; 118% in the test on ACHN renal; 99% in the test on CAKI-1 renal. For the same molecule, the growth is 134% with HL-60(TB) leukemia; 103% in the test with CCRF-CEM leukemia; 114% in the test with MOLT-4 leukemia; 117% with SR leukemia; 107% with RPMI-8226 leukemia; 109% in the test on OVCAR-8 ovarian. The growth was 108% in the test with OVCAR-5 ovarian; 114% with OVCAR-4 ovarian; 110% in the test on SK-OV-3 ovarian; 127% with IGROV1 ovarian; 112% in the test on OVCAR-3 ovarian; 106% with HS 578T breast.

Consider `C/C(=C\c1ccn(-c2ccc(N)c(F)c2)n1)[C@@H]1C[C@@H]2O[C@]2(C)CCC[C@H](C)[C@H](O)[C@@H](C)C(=O)C(C)(C)[C@@H](O)CC(=O)O1`, for which the growth in the test on SK-MEL-2 melanoma was 23.2%; with SN12C renal it was 35.7%; in the test with UO-31 renal, 36.9%; in the test on TK-10 renal, 44.6%; in the test with ACHN renal, 44.6%; in the test on CAKI-1 renal it was 37.5%. Also, the growth in the test with A498 renal was 13%; in the test on CCRF-CEM leukemia it was 12.1%; with MOLT-4 leukemia, 6.16% (active); in the test with SR leukemia it was 9.07% (active); with RPMI-8226 leukemia, 8.95% (active); in the test with OVCAR-8 ovarian, 24.7%. Also, the growth is 19.4% in the test on OVCAR-5 ovarian; 52.2% in the test with OVCAR-4 ovarian; 50.7% in the test with SK-OV-3 ovarian; 34% with IGROV1 ovarian; 2.8% (active) in the test on OVCAR-3 ovarian; 2.63% (active) with HS 578T breast.

With `CNC(=O)Oc1ccc(C(C)(C)C)cc1OC(=O)NC`, the growth in the test on SK-MEL-2 melanoma was 70.7%; in the test on SN12C renal, 95.2%; in the test on UO-31 renal, 94.9%; in the test with TK-10 renal, 98.2%; in the test with ACHN renal it was 106%; in the test on A498 renal it was 98.8%. Further, the growth is 85.8% in the test on HL-60(TB) leukemia; 96.6% in the test with CCRF-CEM leukemia; 81.6% with MOLT-4 leukemia; 87.9% with SR leukemia; 100% with OVCAR-8 ovarian; 108% in the test on OVCAR-5 ovarian. Further, the growth in the test with OVCAR-4 ovarian was 96.3%; with SK-OV-3 ovarian, 88.4%; in the test on IGROV1 ovarian it was 104%; in the test on OVCAR-3 ovarian it was 102%; with HS 578T breast it was 106%.

For the molecule `CC1[C@H](C)OC(=O)CC(O)CC(O)CC(O)CCC(O)C(O)C[C@]2(O)CC(O)C(C(=O)O)C(CC(OC3O[C@H](C)[C@@H](O)[C@H](N)[C@@H]3O)/C=C/C=C/C=C/C=C/CC/C=C/C=C/[C@H](C)[C@H]1O)O2` (stereo partly specified), the growth was 134% in the test with SK-MEL-2 melanoma; 98.5% with SN12C renal; 93.2% in the test with UO-31 renal; 123% with TK-10 renal; 90.8% in the test with ACHN renal; 88.6% in the test with CAKI-1 renal. Also, the growth with HL-60(TB) leukemia is 110%; in the test with CCRF-CEM leukemia, 90.6%; in the test with MOLT-4 leukemia, 122%; with OVCAR-8 ovarian, 92%; in the test on OVCAR-5 ovarian, 95.4%; in the test on OVCAR-4 ovarian it was 102%. For the same molecule, the growth is 110% in the test with SK-OV-3 ovarian, 101% with IGROV1 ovarian and 109% in the test on OVCAR-3 ovarian.
